# High-throughput results as filed in PubChem BioAssay.
# A selection: hits, their analogues and other compounds. The true share with any hit is near 0.43%.
# GAA inh: inhibitors of human lysosomal alpha-glucosidase. AID 1466. 0.005% of 200,000 active. P10253. purified human GAA, 4-MU-alpha-glucoside fluorescence. Potency, µM (top dose mostly 76.9 µM), for inactives: top-dose activity change, negative = inhibition, most hits filed as inhibitors;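 note: potency is the fitted concentration of half-maximal effect; plate controls were uninhibited enzyme wells for no effect and no-enzyme background for full effect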
#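 Fluorogenic assay: 4 nM human alpha-glucosidase with 400 uM 4-methylumbelliferyl-alpha-D-pyranoside in 50 mM citrate/phosphate, 0.005% Tween-20, pH 5.0, 20 min at room temperature. Compounds tested up to 77 uM; AC50 from Hill fits.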
# N370S GC mod: inhibitors or activators of N370S glucocerebrosidase for Gaucher disease. Potency, µM (top dose mostly 59.4 µM), inactives show at the top dose activity change, negative = inhibition, hits mostly inhibitors. AID 2101. N370S GC spleen homogenate, 4MU-glucoside fluorescence. 0.092% of 330,000 active;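 note: potency is the fitted concentration of half-maximal effect; 0% = full enzyme activity and -100% = no enzyme basal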
# GAA glycogen: alters human alpha-glucosidase cleavage of glycogen; P10253; recombinant GAA, glycogen substrate, Amplex Red glucose oxidase fluorescence; Potency, µM (titrated, usually from 76.4 µM), for the others: at the top dose activity change, negative = inhibition, actives largely listed as inhibitors; 0.38% of 300,000 active; AID 2100;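 note: potency is the fitted concentration of half-maximal effect; 0% = full enzyme reaction and -100% = no-enzyme basal signal; the screen sought inhibitors and activators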
#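 Recombinant human enzyme (4 nM); glycogen substrate; 37 C, 40 min, pH 5.0. Readout: coupled glucose oxidase/Amplex Red fluorescence.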
# GLA inh pH 4.5: inhibitors of human alpha-galactosidase A at pH 4.5; activity change, negative = inhibition, % at 105 µM; 230,000 tested, under 10 active; purified enzyme, 4-MU-alpha-Gal fluorescence, pH 4.5; P06280;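 note: 0% = full activity with enzyme and -100% = basal without enzyme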
# aGlu spleen mod: lysosomal alpha-glucosidase (human) modulation. 0.006% of 240,000 active. Potency, µM (doses to about 79.9 µM), inactives show at the highest dose activity change, negative = inhibition, actives largely listed as inhibitors. human spleen homogenate, 4-MU-alpha-glucoside fluorescence. AID 2112. P10253;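 note: potency is the fitted concentration of half-maximal effect; 0% = enzyme with vehicle and -100% = no enzyme basal signal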
#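 Enzyme source: human spleen homogenate, 1 ug/well. Buffer 50 mM citric acid/K phosphate pH 5.0, 0.01% Tween-20. 4-MU-alpha-glucoside 1 mM; 37 C x 40 min; NaOH/glycine stop; fluorescence.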
# GLA spleen mod: inhibitors or activators of human alpha-galactosidase in spleen homogenate; P06280; human spleen homogenate, 4MU-alpha-Gal fluorescence, 40 min; 0.008% of 240,000 active; Potency, µM (highest dose often 80 µM), inactives show top-dose activity change, negative = inhibition, usual class: inhibitors;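 note: potency is the fitted concentration of half-maximal effect; 0% = enzyme with vehicle and -100% = no enzyme basal signal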
# Target sequence (P06280 32-429 limits assumed): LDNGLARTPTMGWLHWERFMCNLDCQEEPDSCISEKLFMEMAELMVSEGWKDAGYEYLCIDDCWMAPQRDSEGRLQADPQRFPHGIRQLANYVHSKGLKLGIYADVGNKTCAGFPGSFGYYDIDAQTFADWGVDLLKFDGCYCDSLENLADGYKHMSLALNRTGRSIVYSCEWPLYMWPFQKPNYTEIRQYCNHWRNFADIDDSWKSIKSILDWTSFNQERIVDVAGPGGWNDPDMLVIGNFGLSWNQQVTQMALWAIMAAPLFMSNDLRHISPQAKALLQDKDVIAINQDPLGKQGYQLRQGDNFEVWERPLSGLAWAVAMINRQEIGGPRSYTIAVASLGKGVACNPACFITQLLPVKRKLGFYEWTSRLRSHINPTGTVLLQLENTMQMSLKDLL
#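 qHTS titration in buffer at pH 5.0. Alpha-galactosidase activity in spleen homogenate was measured via 4-methylumbelliferone release from 1 mM fluorogenic substrate after 40 min at 37C and a pH 10 stop. AC50 came from Hill fits of control-normalized data.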
# Active calls of the source: *; ? = inconclusive; / = no result given; [ ] = remark or other dose. Calls come from the whole dose curve; as a rule, active = well fitted curve in the direction sought with a large enough effect; inconclusive = small, poorly fitted or top-dose-only effect, or another doubt; inactive = no such curve, though single readings can be large; an effect the other way counts as inactive or inconclusive.
SMILES,GAA inh,N370S GC mod,GAA glycogen,GLA inh pH 4.5,aGlu spleen mod,GLA spleen mod
O=C1CC(Nc2ccccc2)C(=O)N1c1ccc(N2CCOCC2)cc1 (stereo unspecified),-8%,-24%,6%,8,-5%,9%
COc1cc(CNCCc2c[nH]c3ccccc23)ccc1OCc1ccc(F)cc1,-2%,16µM*,2%,-11,-5%,-9%
COc1ccc(CNc2nc(-c3cccnc3)nc3ccccc23)c(OC)c1,/,11µM*,/,/,2%,-25%
CCCCc1nc2c(c3c1C[C@H](C)OC3)CN(C(=O)Nc1cccc(C#N)c1)CC2,/,2%[12.8 µM],/,-2,-5%[17.4 µM],-6%[17.5 µM]
Nc1n[nH]c2cc(=O)n(-c3cccc(C(F)(F)F)c3)nc12,-10%,9%,32µM*,-2,-19%,3%
COc1cccc(C(=O)CC2c3c(c(Br)c4c(c3OC)OCO4)CCN2C)c1 (stereo unspecified),/,-4%,/,-8,-5%,-4%
Nc1ccccc1Nc1cc(-c2ccccc2)nn1-c1ccccc1,-11%,-3%,?,-9,-5%,8%
O=C(NNc1c2ccccc2nc2ccccc12)c1ccc(O)cc1,7%,5%,11µM*,-9,1%,3%
COc1ccc(OC)c(C2OCCC=CC2C)c1 (stereo unspecified),/,-13%[12.8 µM],/,/,0%[17.4 µM],5%[17.5 µM]
O=C(NNc1nc2cc3c(cc2s1)OCO3)c1ccc(F)cc1,6%,-3%,28µM*,7,4%,9%
Cc1cccc2nc(-c3ccco3)c(Nc3ccc4c(c3)OCO4)n12,-3%,-7%,?,3,4%,7%
NCCCC[C@H](NC(=O)CNC(=O)[C@@H]1CCCN1C(=O)[C@H](Cc1ccc(O)cc1)NC(=O)CN)C(=O)N[C@@H](Cc1ccccc1)C(=O)O,/,-5%,/,/,-2%,0%
CC(Cc1ccc(O)c(O)c1)(NN)C(=O)O (stereo unspecified),/,10%,/,10,-4%,-6%
CC(C)C(c1nnnn1Cc1ccc(F)cc1)N1CCN(c2ccc(O)cc2)CC1 (stereo unspecified),14%,?,7µM*,-5,7%,-11%
CCC(C)(C)n1nnnc1C(c1ccc2ncccc2c1)N1CCN(c2ccc(O)cc2)CC1 (stereo unspecified),/,?,1.4µM*,1,3%,0%
CCN=c1scc(C)n1/N=C/c1cc(Br)c(O)c(Br)c1,-5%,-10%,14%,8,11%,1%
COc1ccc(-c2coc3cc(O)cc(O)c3c2=O)cc1,-1%[15.4 µM],?,-6%,3,-4%,-7%
Cn1c(SCC(=O)c2ccc(O)c(O)c2)nnc1-c1ccccc1,/,-9%,1.8µM*,/,/,/
CCOc1ccc(N(CC(=O)Nc2cccc(C)c2C)S(=O)(=O)c2c(C)[nH]c(=O)[nH]c2=O)cc1,/,11µM*,5%,-1,-8%,7%
COc1cc(CCNC(C)=O)c(C(=O)/C=C/c2cccc(OC)c2OC)cc1OC,/,3%,/,-4,-3%,5%
CCOc1ccc(NC(=S)NNC(=S)Nc2cccc(C(F)(F)F)c2)cc1,0%,-3%,?,-5,-1%,1%
Clc1ccccc1-c1nc(NCc2cccnc2)c2ccccc2n1,/,16µM*,/,/,3%,9%
COc1cc([C@@H]2Oc3cc([C@H]4Oc5cc(O)cc(O)c5C(=O)[C@H]4O)ccc3O[C@H]2CO)ccc1O,/,?,/,-1,8%,-9%
Nc1nc(N2CCN(c3ccc(Cl)cc3)CC2)n[nH]1,10%,-7%,?,-15,-14%,1%
Cc1oc2c(O)c(O)ccc2c(=O)c1-c1ccccc1,6%[15.4 µM],-12%,8.8µM*,4,8%,12%
SMILES,GAA inh,N370S GC mod,GAA glycogen,GLA inh pH 4.5,aGlu spleen mod,GLA spleen mod
CN1[C@H]2CC(OC(=O)[C@H](CO)c3ccccc3)C[C@H]1[C@H]1O[C@H]12 (stereo partly specified),/,-1%,/,/,6%,8%
O=C1CC(Nc2ccc(N3CCOCC3)cc2)C(=O)N1c1ccccc1F (stereo unspecified),0%,-4%,25µM*,-9,0%,1%
COc1ccc(C(=O)/C=C/Nc2c(C)n(C)n(-c3ccccc3)c2=O)cc1OC,?,3%,3.1µM*,9,2%,5%
O=[N+]([O-])c1cc(Cl)ccc1N1CCN(c2ccccc2O)CC1,-1%,-10%,8.8µM*,5,-6%,-5%
CCCCS(=O)(=O)N1C2=NC(C(=O)OC)=C(C(=O)OC)[C@@H]3Nc4ccccc4[C@]23C[C@H]1C(=O)OC,/,2%[12.8 µM],/,6,-6%[17.4 µM],-4%[17.5 µM]
CCN(CC)S(=O)(=O)c1cc([N+](=O)[O-])ccc1NNC(=O)Nc1ccc(F)cc1,-4%,-3%,?,-6,-10%,-12%
COc1ccc(Nc2nc(-c3ccccc3F)nc3ccccc23)cc1OC,/,2.5µM*,-1%,/,/,/
O=S(=O)(NCc1ccco1)c1ccc(S(=O)(=O)N2CCCC2)cc1,?,16%,35µM*,-6,3%,-18%
CCCCC/C=C\C/C=C\CCCCCCCCCC(=O)NC(C)C(=O)O (stereo unspecified),/,2%,/,-13,8%,-2%
Cc1nc(NS(=O)(=O)c2ccccc2)sc1NC(=O)OCCN(C)C,-5%,4%,25µM*,3,-5%,1%
CCc1cccc(C)c1Nc1c(-c2cccs2)nc2nc(C)cc(C)n12,/,/,-28%[76.3 µM],/,/,/
COc1cccc(CNn2c(-c3cccc(C)c3)nc3ccccc3c2=O)c1O,-1%,8%,31µM*,-1,-8%,-9%
CCOC(=O)c1[nH]c2ccc(OC)cc2c1NC(=S)N1CCN(C(=O)OCC)CC1,1%,4%,?,2[21.1 µM],-4%,-1%
COc1ccc(CC(=O)NCc2nnc(SCC(=O)c3ccc(OC)cc3)n2C)cc1,9%,-6%,-5%,-4,-9%,0%
CCOC(=O)c1c(C)[nH]c(NC(=O)Nc2c(C)n(C)n(-c3ccccc3)c2=O)c1C,-4%,3%,32µM*,-3,-20%,1%
NC(=O)Cc1c[nH]c2cccc(O)c12,1%,9%,10µM*,7,4%,-2%
O=C(O)c1cc2c(ccc3ccccc32)o1,-2%,?,28%,6,-12%,40µM*
O=C(CSc1ncc(C(F)(F)F)cc1Cl)N1CCN(S(=O)(=O)c2ccccc2)CC1,35µM*,/,?,-8,-30%,5%
COC(=O)Cn1cnc2c(nnn2-c2ccc(F)cc2)c1=O,/,4%,15%[76.3 µM],/,/,/
COc1ccc2[nH]cc(CCNc3ccnc(-c4ccccc4C)n3)c2c1,/,14µM*,/,/,-21%,32µM*
CCc1cccc(C)c1Nc1c(-c2cccc(O)c2)nc2sccn12,/,/,35µM*,/,/,/
CCS(=O)(=O)Nc1c(C(=O)O)[nH]c2ccccc12,-7%,-8%,5µM*,0,-2%,-3%
